From PubChem BioAssay (NCATS) come the findings set out here.

For one test, the system named is CRL-7250. Nature of the test: Cytotoxic Profiling of Annotated Libraries Using Quantitative High-Throughput Screening (AID 1296008). Also: nearly all actives have a fitted effect of over 60% in size. Also: potency is read from the fitted curve at half-maximal effect. As to max response: % is scaled to controls: 0 for no effect and ±100 for the full control effect. As to conditions: Five cell lines viability, CellTiter-Glo ATP luminescence, 48-72 h; max response: active compounds read low. Put shortly: (§1)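 Cytotoxicity was measured as CellTiter-Glo ATP luminescence, read after 10 min at room temperature. Compound treatment of the cells lasted 48 or 72 hr at 37 degrees Celsius in a qHTS format.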
A general note: In ATP-based viability assays light output follows the ATP content of the culture.

The test system of the next test is HEK293. Described as above. As to conditions: Five cell lines viability, CellTiter-Glo ATP luminescence, 48-72 h; max response: active compounds read low. In short, it runs like this: as §1
The subject of test [1] is HaCat. Described as above. Particulars: Five cell lines viability, CellTiter-Glo ATP luminescence, 48-72 h; max response: active compounds read low. In short, it runs like this:
as §1

Another test deals with KB-3-1. The description is as above. As to conditions: Five cell lines viability, CellTiter-Glo ATP luminescence, 48-72 h; max response: active compounds read low. Put shortly:
as §1

Another test deals with NIH3T3. The test is described as above. Particulars: Five cell lines viability, CellTiter-Glo ATP luminescence, 48-72 h; max response: active compounds read low. Put shortly:
as §1

Test [2] concerns HACAT. Nature of the test: qHTS assay to identify novel small-molecules to repurpose for Merkel cell carcinoma treatment (AID 1296009). Also: nearly all actives have a fitted effect of over 60% in size. As to conditions: MCC and control cell lines, CellTiter-Glo viability, 72 h; at 44.8 µM (top of the series) unless noted. In short, it runs like this: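 Cell viability measured by CellTiter-Glo following 72 hr compound treatment at 37 degree celsius, with NPC and MIPE libraries tested in 8- and 11-point concentration series.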
A general note: Quantitative high-throughput screening tests each substance at several concentrations.

The next test has as its system C33A. Nature of the test: Primary qHTS to identify gynecologic anti-cancer compounds using libraries of approved drugs and bioactive compounds (AID 1345084). Also: % is scaled to controls: 0 for no effect and ±100 for the full control effect; nearly all actives have a fitted effect of over 55% in size. As to conditions: Gynecologic cancer cell panel viability, ATPlite luminescence, 48 h; series mostly up to 57.5 µM. In short, it runs like this: (§2)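 Cell viability after 48 h drug treatment, ATPlite luminescence readout; five doses.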

Another test concerns CAOV3. The test is described as above. As to conditions: Gynecologic cancer cell panel viability, ATPlite luminescence, 48 h; series mostly up to 57.5 µM. In short, it runs like this: as §2
The test system of another test is CASKI. The description is as above. As to conditions: Gynecologic cancer cell panel viability, ATPlite luminescence, 48 h; series mostly up to 57.5 µM. In short, it runs like this: as §2
For another test, the system named is Es-2. Described as above. As to conditions: Gynecologic cancer cell panel viability, ATPlite luminescence, 48 h; series mostly up to 57.5 µM. Put shortly:
as §2

Another test deals with HeLa. The description is as above. Particulars: Gynecologic cancer cell panel viability, ATPlite luminescence, 48 h; series mostly up to 57.5 µM. In short, it runs like this: as §2
Another test deals with Hek293T. The description is as above. As to conditions: Gynecologic cancer cell panel viability, ATPlite luminescence, 48 h, control line for the selectivity index; series mostly up to 57.5 µM. In short, it runs like this:
as §2

The subject of a further test is JEG-3. The test is described as above. As to conditions: Gynecologic cancer cell panel viability, ATPlite luminescence, 48 h; series mostly up to 57.5 µM. Put shortly: as §2
In a further test the test system is OV90. The test is described as above. Particulars: Gynecologic cancer cell panel viability, ATPlite luminescence, 48 h; series mostly up to 57.5 µM. In short, it runs like this:
as §2

The structures appear in SMILES notation. Inconclusive results are not listed. Values without a mark were called inactive. Active and inactive are the calls of the source. Calls follow the shape of the dose curve; as a rule, active = well fitted curve in the direction sought with a large enough effect; inconclusive = small, poorly fitted or top-dose-only effect, or another doubt; inactive = no such curve, though single readings can be large; an effect the other way counts as inactive or inconclusive.

`C=C1CC[C@@H]2[C@](C)(CO)[C@H](O[C@@H]3O[C@H](CO)[C@@H](O)[C@H](O)[C@H]3O)CC[C@@]2(C)[C@@H]1C/C=C1/C(=O)OC[C@H]1O`: the max response in the test on CRL-7250 was -3.97%; in the test on HEK293 it was -5.74%; with KB-3-1, -0.713%; in the test on NIH3T3, -0.313%. Further, the molecule was called inactive in the test with HaCat [1] and in the test on CASKI. Besides, the outcome with HACAT [2] was “inactive [at 17.4 µM]”. Further, the Potency result in the test with C33A, in the test on CAOV3, with Es-2, in the test with HeLa, with Hek293T and with JEG-3 was “inactive” throughout. Moreover, in the test with OV90, the Potency entry is “inactive”.
For the molecule `CCc1nn(CCO)c(CC)c1Oc1cc(C#N)cc(C#N)c1`, the result in the test with CRL-7250, in the test with HaCat [1], in the test with KB-3-1, with HACAT [2] and in the test with CASKI was inactive. Also, the results for the max response with HEK293 and in the test with NIH3T3 were 2.02% and -3.44%, respectively. Also, the Potency entry in the test on C33A, in the test on CAOV3, with Es-2, in the test on HeLa, in the test on Hek293T and with JEG-3 was “inactive” each time. For the same molecule, the Potency entry in the test with OV90 is “inactive”.
Regarding `CCC(C)(C)C1CCc2c(sc(NC(=O)c3ccc(Br)cc3)c2C#N)C1` (stereo not given), the figures for the max response in the test on CRL-7250, in the test on HEK293 and in the test with NIH3T3 were -2.34%, 2.37% and 3.88%, respectively. Further, the outcome in the test with HaCat [1], in the test on KB-3-1, in the test with HACAT [2] and in the test with CASKI was inactive. In addition, the Potency entry in the test with C33A, with CAOV3, with Es-2, in the test on HeLa, in the test with Hek293T and in the test with JEG-3 was “inactive” throughout. In the test with OV90, the Potency entry was “inactive”.
With `C=C(CCO[C@@H]1O[C@H](CO)[C@@H](O)[C@H](O)[C@H]1O)C(=O)O`, the max response with CRL-7250 is -12.8%; with HEK293 it was -3.91%; in the test with NIH3T3, -0.513%. The molecule was classed as inactive with HaCat [1], with KB-3-1, with HACAT [2] and with CASKI. In addition, the Potency result in the test with C33A, in the test on CAOV3, in the test with Es-2, in the test on HeLa, with Hek293T and in the test on JEG-3 was “inactive” throughout. Besides, in the test on OV90, the Potency result is “inactive”.
For `CC(=O)OCC1OC(OC2COC(OC3COC(OC4C(OC5C(CO)OC(OC6CCC7(C)C(CCC8(C)C7CC=C7C9CC(C)(C)CCC9(C(=O)OC9OC(CO)C(O)C(O)C9OC9OCC(OC%10OCC(O)(CO)C%10O)C(O)C9O)C(O)CC78C)C6(C)C)C(O)C5O)OCC(O)C4O)C(O)C3O)C(O)C2O)C(OC(=O)/C=C/c2ccccc2)C(O)C1OC(C)=O` (stereo not given), the max response in the test with CRL-7250 was 2.77%; in the test with HEK293 it was -18.2%; in the test with KB-3-1 it was 4.45%; in the test on NIH3T3 it was -0.042%. Besides, the result with HaCat [1] was inactive. Further, the outcome in the test on HACAT [2] is “inactive [at 4.96 µM]”. The activity change, negative = cytotoxicity was 6.07% [at 6.55 µM] in the test on C33A; -0.975% [at 6.55 µM] in the test on CAOV3; 5.64% [at 6.55 µM] in the test with CASKI; -4.41% [at 6.55 µM] in the test with Es-2; 6.46% [at 6.55 µM] in the test with HeLa; 3.2% [at 6.55 µM] in the test on Hek293T. Further, the activity change, negative = cytotoxicity is -2.72% [at 6.55 µM] in the test with JEG-3 and -0.455% [at 6.55 µM] with OV90.
For `C[C@@H]1O[C@@H](OC2C(O[C@H]3[C@H](O[C@H]4CC[C@@]5(C)C(CC[C@]6(C)C5CC=C5C7CC(C)(C)CC(O)[C@]7(C)CC[C@]56C)C4(C)C)O[C@H](C(=O)O)[C@@H](O)[C@@H]3O)OC(CO)C(O)C2O)[C@H](O)[C@H](O)[C@H]1O` (stereo not given in full), the max response in the test with CRL-7250 is 4.13%; in the test on HEK293 it was -5.35%; in the test on KB-3-1 it was 3.37%; in the test with NIH3T3, 1.38%. Further, the molecule was classed as inactive in the test with HaCat [1]. In addition, the outcome with HACAT [2] is “inactive [at 9.27 µM]”. The activity change, negative = cytotoxicity in the test with C33A was 9.23% [at 11.6 µM]; in the test on CAOV3, 0.0107% [at 11.6 µM]; with CASKI it was 13.1% [at 11.6 µM]; with Es-2, 2.61% [at 11.6 µM]; in the test with HeLa, 3.53% [at 11.6 µM]; with Hek293T, 5.4% [at 11.6 µM]. In addition, the results for the activity change, negative = cytotoxicity in the test on JEG-3 and in the test on OV90 were 7.17% [at 11.6 µM] and 7.68% [at 11.6 µM], respectively.
On to `CC1(C)CC[C@]2(C(=O)O)[C@H](O)C[C@]3(C)C(=CCC4[C@@]5(C)CC[C@H](O[C@@H]6OC[C@@H](O)[C@H](O)[C@H]6O)[C@@](C)(C(=O)O)C5CC[C@]43C)[C@@H]2C1` (stereo not given in full), for which the max response in the test with CRL-7250 was -5.63%; with HEK293, 0.0666%; in the test with KB-3-1, 9.63%; in the test on NIH3T3 it was 0.796%. The molecule was classed as inactive in the test with HaCat [1] and with CASKI. The outcome in the test with HACAT [2] is “inactive [at 17.4 µM]”. Also, the Potency entry with C33A, with CAOV3, in the test on Es-2, with HeLa, with Hek293T and in the test on JEG-3 was “inactive” throughout. For the same molecule, the Potency result with OV90 is “inactive”.
For `CCCSc1nc(NC2CC2c2ccc(F)c(F)c2)c2nnn(C3CC(OCCO)C(O)C3O)c2n1` (stereo not given), the call in the test with CRL-7250, in the test with HaCat [1], with HACAT [2] and in the test with CASKI was inactive. In addition, in the test with HEK293, the Potency is 18.4 µM (active). Also, the max response with KB-3-1 was -19.7%; in the test on NIH3T3, -3.04%. Besides, the Potency entry in the test on C33A, in the test with CAOV3, in the test with Es-2, in the test on HeLa, in the test with Hek293T and with JEG-3 was “inactive” in each case. For the same molecule, the Potency entry in the test on OV90 is “inactive”.
Regarding `CC1CCCCCCCc2cc(O)cc(O)c2C(=O)O1` (stereo not given), the molecule was called inactive with CRL-7250, in the test on HaCat [1], in the test with KB-3-1, in the test with HACAT [2] and in the test with CASKI. Also, the max response in the test with HEK293 is 0.839%; in the test with NIH3T3 it was 0.752%. For the same molecule, the Potency entry in the test on C33A, in the test with CAOV3, with Es-2, in the test on HeLa, with Hek293T and in the test on JEG-3 was “inactive” each time. In addition, the Potency result in the test with OV90 was “inactive”.
`COc1ccc(-n2[nH]c3c(cnc4ccccc43)c2=O)cc1`: the max response is 1.83% in the test with CRL-7250, -1.19% in the test on HEK293 and 3.94% in the test with NIH3T3. The outcome in the test with HaCat [1], in the test with KB-3-1, in the test on HACAT [2] and with CASKI was inactive. Also, the Potency entry in the test with C33A, with CAOV3, in the test on Es-2, with HeLa, with Hek293T and with JEG-3 was “inactive” throughout. Also, the Potency result with OV90 was “inactive”.
